Results from the supplement of paper PMC7830784.
Structures can show the parent of a compound that is named as a salt.

Each compound was assayed on Brugia pahangi adult female (assay: IC50 motility inhibition on day 3). Conditions: 3 days.
Method: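 Single adult female Brugia pahangi worms in 24-well plates (RPMI-1640, 5% FBS, 37 °C) were treated with 10 µM of each compound from a 2121-drug library (4 replicates; 1% DMSO vehicle and 10 µM auranofin controls). Motility was recorded with WormAssay dark-field imaging, and % inhibition of motility on day 3 is relative to vehicle. IC50 values for selected hits come from a 6-point dilution series (30 to 0.1 µM) fitted in GraphPad Prism.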

`Oc1ccc(Cl)c2cccnc12` [cloxyquin] and `O=[N+]([O-])c1ccc(O)c2ncccc12` [nitroxoline] are within 1.5-fold of each other in “IC50 motility inhibition on day 3” value: 4.9 µM for the first, 6.7 µM for the second.

Compared with `Cc1cc(C(C)(C)CC(C)(C)C)ccc1OCCOCC[N+](C)(C)Cc1ccccc1` [methylbenzethonium chloride], `CC(C)(C)CC(C)(C)c1ccc(OCCOCC[N+](C)(C)Cc2ccccc2)cc1` [benzethonium chloride] is 2.5-fold lower in “IC50 motility inhibition on day 3” value: 3.46 µM for the first, 1.4 µM for the second.

Going from `Clc1ccc(Cn2c(CN3CCCC3)nc3ccccc32)cc1` [clemizole hydrochloride] to `CC(C)/N=c1\cc2n(-c3ccc(Cl)cc3)c3ccccc3nc-2cc1Nc1ccc(Cl)cc1` [clofazimine], the “IC50 motility inhibition on day 3” value rises from 6.51 µM to > 30 µM.

First: CC(=O)OC[C@H]1O[C@@H]([S-])[C@H](OC(C)=O)[C@@H](OC(C)=O)[C@@H]1OC(C)=O.CCP(CC)CC.[Au+] [Auranofin]
Second: CCCCC(CC)COC(=O)CC(C(=O)OCC(CC)CCCC)S(=O)(=O)O (stereo not given) [docusate sodium]
The “IC50 motility inhibition on day 3” value of the first is 2.4-fold higher: 0.7 µM for the first, 0.294 µM for the second.

First: CC(=O)Oc1ccccc1C(=O)Nc1ncc([N+](=O)[O-])s1 [nitazoxanide]
Second: O=C(Nc1ccc([N+](=O)[O-])cc1Cl)c1ccccc1O
The “IC50 motility inhibition on day 3” value of the first is 2.2-fold higher: 5.78 µM for the first, 2.6 µM for the second.

Compared with `Oc1ccc2ccccc2c1` [beta-naphthol], `C[n+]1c2cc(N)ccc2cc2ccc(N)cc21` [acriflavinium hydrochloride] is 1.8-fold lower in “IC50 motility inhibition on day 3” value: 8.31 µM for the first, 4.62 µM for the second.

Going from `Cc1cc(C2CCCCC2)n(O)c(=O)c1` [ciclopirox olamine] to `Cc1cc(CC(C)CC(C)(C)C)n(O)c(=O)c1` (stereo not given) [piroctone olamine], the “IC50 motility inhibition on day 3” value rises from 0.287 µM to 0.883 µM (3.1-fold).

`Clc1ccc(COC(Cn2ccnc2)c2ccc(Cl)cc2Cl)cc1` (stereo not given) [econazole nitrate] and `Clc1ccc(COC(Cn2ccnc2)c2ccc(Cl)cc2Cl)c(Cl)c1` (stereo not given) [miconazole nitrate] are within 1.5-fold of each other in “IC50 motility inhibition on day 3” value: 3.97 µM for the first, 3.3 µM for the second.

Going from `COC(=O)C1=C(C)NC(C)=C(C(=O)OCC(C)C)C1c1ccccc1[N+](=O)[O-]` (stereo not given) [nisoldipine] to `COC(=O)C1=C(C)NC(C)=C(C(=O)OC(C)C)C1c1cccc2nonc12` (stereo not given) [isradipine], the “IC50 motility inhibition on day 3” value falls from 9.81 µM to 2.75 µM (3.6-fold).

`Cc1cc2nc3c(=O)[nH]c(=O)nc-3n(C[C@H](O)[C@H](O)[C@H](O)CO)c2cc1C` [riboflavin] and `O=C1c2cccc(O)c2C(=O)c2c(O)cccc21` [dantron] are within 1.5-fold of each other in “IC50 motility inhibition on day 3” value: 16 µM for the first, 18.3 µM for the second.

Compared with `Oc1c(Cl)cc(Cl)c2cccnc12` [chloroxine], `Oc1c(I)cc(Cl)c2cccnc12` [clioquinol] is 3.3-fold higher in “IC50 motility inhibition on day 3” value: 0.803 µM for the first, 2.61 µM for the second.

`O=C1C(O)=C([C@H]2CC[C@H](c3ccc(Cl)cc3)CC2)C(=O)c2ccccc21` [atovaquone] and `CC1=CC(=O)c2ccccc2C1=O` [menadione] are within 1.5-fold of each other in “IC50 motility inhibition on day 3” value: 4.16 µM for the first, 4.23 µM for the second.

`C=C(CC)C(=O)c1ccc(OCC(=O)O)c(Cl)c1Cl` [ethacrynic acid] and `Clc1ccc(C(Cn2ccnc2)OCc2ccsc2Cl)c(Cl)c1` (stereo not given) [tioconazole] are within 1.5-fold of each other in “IC50 motility inhibition on day 3” value: 2.6 µM for the first, 3.18 µM for the second.

Compared with `CCCCCCCCCCCCCCCC[N+](C)(C)CCN(Cc1ccc(OC)cc1)c1ncccn1` [thonzonium bromide], `CCCCCCCCCCCCCCCC[N+](C)(C)C` [cetrimonium bromide] is 5.8-fold higher in “IC50 motility inhibition on day 3” value: 1.07 µM for the first, 6.16 µM for the second.

Compared with `Cc1cc(/C=C/c2ccc3cc(N(C)C)ccc3[n+]2C)c(C)n1-c1ccccc1` [pyrvinium pamoate], `CN(C)c1ccc2nc3ccc(=[N+](C)C)cc-3sc2c1` [methylene blue] is higher in “IC50 motility inhibition on day 3” value: < 0.1 µM for the first, 1.06 µM for the second.

Going from `CCCCCCCCCCCCC[N+](C)(C)Cc1ccccc1` [benzalkonium chloride] to `CCCCCCCCNC(C)C(O)c1ccc(SC(C)C)cc1` (stereo not given) [suloctidil], the “IC50 motility inhibition on day 3” value rises from 1.9 µM to 3.66 µM (1.9-fold).

First: N=C(NCCCCCCNC(=N)NC(=N)Nc1ccc(Cl)cc1)NC(=N)Nc1ccc(Cl)cc1 [chlorhexidine]
Second: Clc1ccccc1C(c1ccccc1)(c1ccccc1)n1ccnc1 [clotrimazole]
The “IC50 motility inhibition on day 3” value of the first is 1.7-fold higher: 9.13 µM for the first, 5.5 µM for the second.

First: COc1cc(C)c2c(Oc3cccc(C(F)(F)F)c3)c(OC)cc(NC(C)CCCN)c2n1 (stereo not given) [Tafenoquine Succinate]
Second: C[n+]1cc2c3c(ccc2c2ccc4cc5c(cc4c21)OCO5)OCO3 [Sanguinarine chloride]
The “IC50 motility inhibition on day 3” value of the first is 2.3-fold higher: 14.1 µM for the first, 6.08 µM for the second.

Compared with `Oc1c(Cl)cc(Cl)c(Cl)c1Cc1c(O)c(Cl)cc(Cl)c1Cl` [hexachlorophene], `Oc1c(Cl)cc(Cl)cc1Sc1cc(Cl)cc(Cl)c1O` [bithionol] is 3.6-fold higher in “IC50 motility inhibition on day 3” value: 1.7 µM for the first, 6.1 µM for the second.

Compared with `CCCCCCCCCc1ccc(OCCOCCOCCOCCOCCOCCOCCOCCOCCO)cc1` [nonoxynol-9], `O=C1CN(/N=C/c2ccc([N+](=O)[O-])o2)C(=O)N1` [nitrofurantoin] is 3.6-fold higher in “IC50 motility inhibition on day 3” value: 3.24 µM for the first, 11.6 µM for the second.
